Inhibition data for 61 compounds are collected here from PubChem BioAssay AID624330 (Southern Research Specialized Biocontainment Screening …, 2012).

About 2,100 (0.62%) of roughly 340,000 compounds were called active. These entries were drawn from the full list. Potency and affinity values are given separately. Values without a mark were called inactive.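 Rule for the calls: active = first-screen hits whose inhibition reached a set limit at any dose in the follow-up dose series; inconclusive = inhibition above the set first-screen limit but never retested; inactive = the rest.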

For this experiment, the target named is Rac GTPase-activating protein 1 (Homo sapiens) (UniProt Q9H0H5). The experiment is described as follows: MgcRacGAP GTPase-activating activity inhibitors, confirmation, biochemical, ADP Hunter fluorescence, primary and confirmatory (AID 624330).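 Note: fluorescence reports GDP produced by GAP-driven GTP hydrolysis.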 The note with it: MgcRacGAP-stimulated Rac1 GTP hydrolysis, at 30 µM, active compounds read high, GST-tagged Rac1 F28L mutant substrate.
Rac GTPase-activating protein 1 (Homo sapiens), sequence (Q9H0H5 whole entry, looked up): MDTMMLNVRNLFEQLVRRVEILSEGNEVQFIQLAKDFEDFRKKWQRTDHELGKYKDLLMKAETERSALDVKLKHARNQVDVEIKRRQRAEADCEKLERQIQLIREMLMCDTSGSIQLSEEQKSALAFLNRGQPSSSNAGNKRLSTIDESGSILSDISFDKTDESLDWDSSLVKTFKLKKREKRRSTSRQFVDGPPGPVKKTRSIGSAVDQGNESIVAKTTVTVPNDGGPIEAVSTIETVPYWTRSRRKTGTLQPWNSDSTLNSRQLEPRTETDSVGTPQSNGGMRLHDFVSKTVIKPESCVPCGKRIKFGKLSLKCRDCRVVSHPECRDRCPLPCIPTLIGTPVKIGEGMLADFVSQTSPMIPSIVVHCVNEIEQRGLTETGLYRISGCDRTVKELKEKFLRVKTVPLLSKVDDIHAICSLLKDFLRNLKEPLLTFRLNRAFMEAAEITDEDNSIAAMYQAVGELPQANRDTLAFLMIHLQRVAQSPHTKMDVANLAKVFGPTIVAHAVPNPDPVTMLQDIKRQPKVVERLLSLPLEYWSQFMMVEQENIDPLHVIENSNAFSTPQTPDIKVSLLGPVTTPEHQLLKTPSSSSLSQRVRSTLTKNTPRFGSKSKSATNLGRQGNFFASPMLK
In the case of `Cc1cc(OCC(=O)NCC(c2ccc(F)cc2)N2CCOCC2)ccc1Cl` (stereo unspecified), the inhibition is 3.16%.
As to `O=C(CCc1ccc(S(=O)(=O)N2CCOCC2)cc1)Oc1ccccc1`, the inhibition was 8.54%.
`O=C(CN1CCCC1)Nc1c2c(nc3ccccc13)N(Cc1ccccc1)CC2`: the inhibition was 3.93%.
Next, `CCCCc1nc2ccccc2c(NC(=O)CNC(C)(C)C)c1CCC`: 20.5%; `CN(C)c1cc(NC(=O)CN2CCOCC2)c2ccccc2n1`: 0.97%.
Regarding `CCCCc1nc2ccccc2c(NC(=O)CN2CCCC2)c1CCC`, the inhibition is 28.9%.
In the case of `CN1CCN(CC(=O)Nc2cc(N(C)C)nc3ccccc23)CC1` it was 27.1%; in that of `O=C(CN1CCCCC1)Nc1c2c(nc3ccccc13)N(c1ccccc1)CC2`, 20.7%.
For `CCCn1c(=O)c(C(=O)NCC2CCCO2)c(O)c2ccccc21` (stereo unspecified), the inhibition was 5.01%.
With `O=C1c2ccccc2C(=O)N1CCCCNc1ccccc1`, the inhibition is -2.64%.
Take `COC(=O)c1sc2ncccc2c1OCc1ccc(Cl)cc1`: the inhibition is 1.91%.
Consider `N#C/C(=C\c1ccc2c(c1)OCCO2)C(=O)NC1CCCCC1`, for which the inhibition is 4%.
As to `C=CCOC(=O)COc1ccc2c(C)c(C)c(=O)oc2c1C`, the inhibition was -6.38%.
Consider `COCCNC(=O)c1cc2c(=O)[nH]c3ccccc3c2s1`, for which the inhibition is 6.07%.
In the case of `CCOc1ccc(/C=N/Nc2ccc(C(F)(F)F)cc2[N+](=O)[O-])cc1O`, the inhibition was 13.1%.
As for `O=C(CCc1nc2ccccc2c(=O)[nH]1)Nc1ccc(F)c([N+](=O)[O-])c1`, the inhibition is 2.61%.
Regarding `Clc1ccc(C2=Nc3cc(Cl)ccc3OC2)cc1`, the inhibition was 12.9%.
Turning to `CCC1=Nc2cc(C(=O)O)ccc2Sc2ccc(Cl)cc21`, the inhibition was 6.46%.
Turning to `CCOc1ccc2nc(SCC(=O)NCc3ccc(OC)cc3)[nH]c2c1`, the inhibition is 6.56%.
For the compound `Cc1ccc2c(c1)N(C(=O)CCC(=O)N1CCN(c3ccccc3)CC1)CCO2`, the inhibition was 11.2%.
Turning to `COc1ccc(/C=N/NC(=O)CNC(=O)C2COc3ccccc3O2)cc1OC` (stereo unspecified), the inhibition was 6.43%.
On to `COc1ccc(/C=N\NC(=O)CNC(=O)C2COc3ccccc3O2)cc1[N+](=O)[O-]` (stereo unspecified), for which the inhibition was 5.39%.
In the case of `CCN(CC)c1ccc(/C=N/NC(=O)CNC(=O)C2COc3ccccc3O2)c(O)c1` (stereo unspecified) it was 5%; in that of `O=C(CNC(=O)C1COc2ccccc2O1)N/N=C\c1cccc(O)c1` (stereo unspecified), 3.96%.
In the case of `CCOC(=O)N1CCN(C(=O)COC(=O)c2cc(C)ccc2C)CC1` it was -2.55%; in that of `CCOc1ccccc1NC(=O)CN(c1ccc(C)cc1)S(=O)(=O)c1c(C)n[nH]c1C`, 0.88%.
Next, `Cc1cc(C(=O)O)ccc1NCc1ccncc1`: 7.32%; `COCCN(CC(=O)NC1CCCCC1)C(=O)CCCC(=O)Nc1ccccn1`: -5.13%.
Turning to `COC(=O)c1ccc(C(=O)OC)c(NC(=S)N2CCCCC2C)c1` (stereo unspecified), the inhibition is 8.35%.
Regarding `COc1ccc(N2CCN(CC(=O)Nc3ccc(C)cc3Br)CC2)cc1`, the inhibition was -18.4%.
Regarding `O=C(CN1CCN(c2ccccc2)CC1)NC(=O)NCc1ccco1`, the inhibition was 5.31%.
For the compound `O=C(CN1CCN(c2ccc(F)cc2)CC1)NC(=O)NCc1ccco1`, the inhibition was -4.47%.
As for `Cc1ccc(NC(=O)NC(=O)CN2CCC(C(N)=O)CC2)c(C)c1`, the inhibition is -2.71%.
Consider `Cc1ccccc1NC(=O)c1ccccc1NC(=O)c1ccco1`, for which the inhibition is 4.69%.
As for `Cn1cccc1C(=O)OCc1ccc(F)cc1`, the inhibition is 5.26%.
As to `COc1ccc(OC)c(/C=N\NC(=O)c2c(C)nc3cc(C)ccn23)c1`, the inhibition is -1.68%.
With `Cc1ccn2c(C(=O)N/N=C/c3ccc(Cl)cc3)c(C)nc2c1`, the inhibition is 8.94%.
Consider `COc1ccc(/C=N/NC(=O)c2c(C)nc3ccccn23)cc1[N+](=O)[O-]`, for which the inhibition was 0.27%.
`Cc1nc2ccccn2c1C(=O)N/N=C/c1ccc(F)cc1`: the inhibition was 6.23%.
For the compound `CN(CC1CCOCC1)C(=O)CC1C(=O)NCCN1Cc1cccc(Oc2ccccc2)c1` (stereo unspecified), the inhibition was -8.59%.
Regarding `O=C(CSc1nnc(CNC(=O)c2c(F)cccc2F)o1)NCCc1ccccc1`, the inhibition is 6.85%.
For the compound `CCN1C(=O)[C@@H]2[C@H](C1=O)[C@@H]1C(=O)Nc3ccccc3C(=O)N1[C@@H]2c1ccc(OC)cc1`, the inhibition is 3.37%.
On to `O=C(Nc1ccccc1C(=O)NCCc1ccccc1)c1cnccn1`, for which the inhibition was 8.13%.
For the compound `N#Cc1cc(-c2ccccc2)cnc1Sc1ccccc1`, the inhibition was -2.07%.
Next, `CCN(CC)CCCNC(=O)Cc1c(C(=O)O)n(C)c2ccccc12`: 7.17%; `Cc1ccccc1C(OCC(O)CN1CCC(C(N)=O)CC1)c1ccccc1` (stereo unspecified): 6.34%.
For the compound `CCOC(=O)N1CCN(CC(c2ccccc2)c2ccccc2)CC1`, the inhibition is 20.9%.
Regarding `c1ccc(C(CN2CCOCC2)c2ccccc2)cc1`, the inhibition is 14.5%.
`CCN1CCN(CC(O)COC(c2ccccc2)c2ccccc2)CC1` (stereo unspecified): the inhibition was 0.21%.
In the case of `CC(=O)c1ccc(N2CCN(CC(O)COC(c3ccccc3)c3ccccc3C)CC2)cc1` (stereo unspecified) it was 12.8%.
On to `OC(COC(c1ccccc1)c1ccccc1)CN1CCCCC1` (stereo unspecified), for which the inhibition is 6.55%.
Regarding `Cc1nnsc1C(=O)Nc1ccc(S(=O)(=O)N2CCCC(C)C2)cc1` (stereo unspecified), the inhibition was -21.6%.
Turning to `Cc1cc([N+](=O)[O-])nn1CC(=O)NCc1ccc(Cl)cc1`, the inhibition is 0.89%.
Regarding `COC(=O)Cc1c(OC)ccn(CCc2c[nH]c3ccccc23)c1=O`, the inhibition is 8.25%.
Regarding `CN1C(=O)C(C)(C)c2cc(S(=O)(=O)N3CCCC(C(=O)NCc4ccc(F)cc4)C3)ccc21` (stereo unspecified), the inhibition was 17.2%.
In the case of `CCC(CC)C(=O)Nc1ccc(C(=O)Nc2cc(C)on2)cc1` it was 5%.
With `COc1ccc(CNC(=O)C(=O)NCC2OCCCN2S(=O)(=O)c2cccs2)cc1` (stereo unspecified), the inhibition was 8.22%.
For the compound `COc1cc(C2Nn3c(nnc3-c3ccccc3OC)S2)ccc1O` (stereo unspecified), the inhibition was 3.42%.
Next, `N#CC1=C(N)OC(c2ccccc2)=C(C#N)C1c1ccc2c(c1)OCO2` (stereo unspecified): -0.39%.
In the case of `CC(C)Cc1ccc(C(=O)NCCOc2ccccc2)o1` it was 5.6%.
In the case of `CNC(=O)c1c(NC(=O)c2ccc(S(=O)(=O)N3CC(C)OC(C)C3)cc2)sc2c1CCN(C(C)C)C2` (stereo unspecified), the inhibition is 11.2%.
